# Experimental data: PubChem BioAssay AID602310 (National Center for Advancing Translational Sciences (NCATS), 2012)
# Among all 410,000 compounds or so, about 310 (0.076%) were called active. Another 2% or so got no clear call; they are omitted. Only a selection was taken, and actives are over-represented in it overall. A number with no mark means an inactive call. Calls follow the shape of the dose curve; as a rule, active = well fitted curve in the direction sought with a large enough effect; inconclusive = small, poorly fitted or top-dose-only effect; inactive = flat fitted curve, though single readings scatter.
# Target: DNA dC->dU-editing enzyme APOBEC-3G (Homo sapiens) (UniProt Q9HC16)
# Test: qHTS for Inhibitors of Vif-A3G Interactions: qHTS; also: nearly all actives have a fitted effect of over 60% in size;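 as to activity, negative = active: hits raise eYFP signal because A3G escapes Vif-driven loss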
# Settings: HeLa A3G-eYFP + Vif (tagged APOBEC3G with the HIV-1 protein that degrades it), YFP fluorescence, overnight; series mostly up to 46.1 µM; activity, negative = active: at the top concentration
# Procedure, shortened: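 Read-out is eYFP fluorescence (Ex 488/Em 500-530) from Vif-expressing HeLa A3G-eYFP cells; more signal means A3G escaped Vif-mediated degradation. Cells plated overnight, compound pinned in, incubated overnight at 37 deg C.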
# % is scaled to controls: 0 for no effect and ±100 for the full control effect; potency is read from the fitted curve at half-maximal effect.
# DNA dC->dU-editing enzyme APOBEC-3G (Homo sapiens), sequence (Q9HC16 whole entry, looked up): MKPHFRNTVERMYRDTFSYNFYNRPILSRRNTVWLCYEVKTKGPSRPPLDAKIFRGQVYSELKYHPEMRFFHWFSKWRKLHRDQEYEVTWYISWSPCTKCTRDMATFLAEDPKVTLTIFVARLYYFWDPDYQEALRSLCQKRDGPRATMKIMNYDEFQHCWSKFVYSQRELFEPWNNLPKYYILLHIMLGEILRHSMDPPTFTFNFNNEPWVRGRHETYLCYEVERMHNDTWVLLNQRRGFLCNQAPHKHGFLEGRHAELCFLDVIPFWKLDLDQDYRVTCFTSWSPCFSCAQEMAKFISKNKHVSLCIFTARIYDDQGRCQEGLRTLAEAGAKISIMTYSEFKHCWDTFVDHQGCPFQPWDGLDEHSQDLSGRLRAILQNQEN
Compound,"activity, negative = active [%]",Potency
CCOc1ccc(N(CC)S(=O)(=O)N2CCCC(C(=O)Nc3ccc(C(C)=O)cc3)C2)cc1 (centres undefined),3.2,–
COc1ccc2[nH]c3c(c2c1)CCN(C(=O)CCC1CCCC1)C3c1ccc(F)cc1 (centres undefined),-9.23,–
Nc1nc(N)c(N=O)c(N)n1,-0.374,–
COc1ccc(OC)c(NC(=O)CSc2nc3ccccc3nc2N2CCCCC2)c1,-8.14,–
COc1ccc(/C=C/c2ccccn2)cc1OC,0.196,–
CCOc1ccc(-c2cc3nc(C4CCN(C(=O)OC(C)(C)C)CC4)c(C(=O)Nc4ccc(C(=O)OC)cc4)cn3n2)cc1,0.118,–
Cc1ccc(NC(=O)CCCn2c(=O)c3cccn3c3ccccc32)cc1Cl,4.11,–
CCOc1ccccc1C(=O)NCc1ccc2c(c1)CCN2C(=O)c1ccc(F)cc1,0.357,–
CCC(=O)N1CCc2cc(Br)cc(S(=O)(=O)CCC(=O)NCc3ccccc3OC)c21,0.639,–
Cc1cccc(N2CCN(C(=O)CCSCc3ccccc3F)CC2)c1C,3.33,–
COc1cc(NC(=O)CN2CCN(S(=O)(=O)c3ccc(Br)cc3)CC2)cc(OC)c1,6.1,–
CCCN(CCC)c1nc2c(C)cccn2c(=O)c1/C=C1/SC(=S)N(Cc2ccco2)C1=O,–,3.16 µM (active)
COc1ccc(/C=C/c2ccnc3ccccc23)cc1OC,-9.81,–
CCN1CCN(CCCNC(=O)c2ccc3c(c2)sc2nc(-c4ccc(OC)cc4)cn23)CC1,1.57,–
O=C(CSc1ncc(S(=O)(=O)c2ccc(Br)cc2)c(=O)[nH]1)Nc1ccc2c(c1)OCCO2,-0.105,–
OC(Cc1ccc2ccccc2n1)c1ccc(Cl)c(Cl)c1 (centres undefined),-0.459,–
CCOC(=O)C1CCC(CN(Cc2ccc(OC)cc2)S(=O)(=O)c2ccc(F)c(C(=O)Nc3cc(C)ccc3C)c2)CC1 (centres undefined),-1.77,–
Cc1csc[n+]1CCC1CCCCC1,1.21,–
CCn1c(CNc2ccc(OC)cc2)nnc1SCC(=O)c1ccc(OC)cc1,0.533,–
CN(C)c1ccc(/C=C/c2c3ccccc3nc3ccccc23)cc1,-16.4,–
COc1cccc(NC(=O)Nc2ccc3c(c2)N(C)C(=O)c2ccccc2S3)c1,-13,–
CCc1cc2c(cc3c(=O)n(CC(=O)N4CCN(c5cc(Cl)ccc5C)CC4)nc(CC)n32)s1,0.482,–
CCc1ccc(Nc2nn3c(=O)c4cc5c(cc4nc3s2)OCO5)cc1,3.36,–
O=C(COc1ccccc1C(=O)Nc1ccccc1)Nc1cccc(F)c1,-2.9,–
CCOc1n[nH]c(-c2ccccc2)n1,3.57,–

Compound,"activity, negative = active [%]",Potency
CC(NC(=O)c1cc2c(=O)n3ccccc3nc2n(C(C)C)c1=N)c1ccccc1 (centres undefined),2.26,–
CCOc1ccc(S(=O)(=O)c2cn(Cc3ccccc3)c3ccc(OCC)cc3c2=O)cc1,-5.11,–
Cc1ccc(S(=O)(=O)c2nc(-c3ccco3)oc2SCC(=O)Nc2ccc(F)cc2)cc1,-4.15,–
CCn1c(=O)c(=O)n(CC)c2cc(N3CCCCC3)c(NC(=O)c3cccc(F)c3)cc21,0.845,–
C[N+]1(CC(=O)c2cccs2)CCOCC1,1.57,–
CCOc1ccccc1NC(=O)Cn1c(=O)n(-c2cccc(C)c2)c(=O)c2c1c1cc(OC)ccc1n2C,0.805,–
CCc1nnc(SCc2c(F)cccc2Cl)c2cc3sccc3n12,-1.5,–
Cc1cccc(N2CCN(S(=O)(=O)c3ccc4[nH]c5c(c4c3)CCCCC5)CC2)c1C,-0.718,–
CC(C)Sc1oc(-c2cccs2)nc1S(=O)(=O)c1ccc(Cl)cc1,-1.22,–
COc1cccc(/C=N/NC(=O)c2[nH]nc3c2CCc2ccccc2-3)c1O,–,8.91 µM (active)
CCOC(=O)c1ccc(NC(=O)c2c(NCc3cccs3)sc3c2CCCC3)cc1,5.26,–
Cc1c(-c2nsc(NC(=O)c3cccc(Cl)c3)n2)nnn1-c1ccccc1C(F)(F)F,4.58,–
C=CCOc1cccc(C2NC(=O)c3ccccc3O2)c1 (centres undefined),-7.4,–
O=C(Nc1ccc([N+](=O)[O-])cc1)c1cnn2c1NC(=C1CC1)C=C2C(F)F,0.78,–
COc1ccc(CC(=O)NCCc2sc3nc(-c4ccc(OC)cc4)nn3c2C)cc1,7.95,–
CCOc1ccccc1NC(=O)CN1CCN(S(=O)(=O)c2ccc(Br)cc2)CC1,1.45,–
S=c1[nH]c(=S)c2n[nH]nc2[nH]1,4.48,–
C=COC(=O)N1CCN(/[N+]([O-])=N/Oc2ccc([N+](=O)[O-])cc2[N+](=O)[O-])CC1,-11.3,–
COc1ccc(OCC(=O)Nc2cccc(C(=O)OCc3cc(=O)n4nc(C)sc4n3)c2)cc1,1.27,–
CC1(C)Cc2ccccc2-c2c[nH]c(=O)n21,1.1,–
Cc1ccc(Cn2cnc3c(cnn3C(C)(C)C)c2=O)c(F)c1,-1.28,–
CCCCn1c(CNC(=O)C23CC4CC(CC(C4)C2)C3)nnc1SCC(=O)Nc1ccc(C)cc1,-0.393,–
OC(CBr)CN1CCCCC1 (centres undefined),2.13,–
Cc1ccc(C)c(Cn2c(C(=O)O)c(CNCc3cccs3)c3ccccc32)c1,5.36,–
